# From PubChem BioAssay
# GRIN3A LBD mod = binders of NR3A ligand-binding domain, primary screen, biophysical, differential scanning fluorimetry, uHTS; Glutamate receptor ionotropic, NMDA 3A (GRIN3A) ligand-binding domain; NR3A LBD differential scanning fluorimetry, Tm shift; 0% = protein alone, 100% = glycine-bound protein; Tm shift relative to glycine control, % at 25 µM; 340,000 compounds, 2.5% hits;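 active = melting temperature shift of at least 10% of the positive control shift, at one fixed dose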
# dFosB activator = activators of delta FosB homodimer, primary screen, biochemical, fluorescence polarization, TAMRA-CDK5 oligo, single point | Protein FosB (Mus musculus), P13346 | purified delta FosB; percent of positive-control signal above neutral wells | activation, % at 25 µM | 340,000 compounds, 0.99% hits | AID 493131, 2011;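 active = mean activation above about 17%, with every replicate also reaching it, limit read from the data, passing the limit was not always enough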
# Target sequence (P13346 whole entry, looked up): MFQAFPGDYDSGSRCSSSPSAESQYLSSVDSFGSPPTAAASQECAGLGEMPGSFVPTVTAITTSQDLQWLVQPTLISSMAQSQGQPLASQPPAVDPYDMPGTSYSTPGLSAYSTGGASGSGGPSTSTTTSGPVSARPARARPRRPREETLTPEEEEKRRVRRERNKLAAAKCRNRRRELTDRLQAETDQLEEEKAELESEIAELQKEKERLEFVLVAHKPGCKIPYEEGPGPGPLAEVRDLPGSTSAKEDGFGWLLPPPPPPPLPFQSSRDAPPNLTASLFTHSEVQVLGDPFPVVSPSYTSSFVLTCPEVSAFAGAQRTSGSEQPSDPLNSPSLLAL
# Yeast superoxide = reduction of superoxide in aged yeast, primary screen, HTS. 330,000 compounds, 0.18% hits. S. cerevisiae aged cells, superoxide DHE fluorescence; stronger effect = lower value. AID 2690, 2010. superoxide response (% of plate mean), % at 10 µM;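 active = superoxide response under a set limit, about three screen SD below normal, cut at about 65% in these data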;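 note: yeast aged for seven days with compound at 30 °C before DHE staining; 100% = average MFI of all compound-treated wells on the plate with controls excluded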
# NALP1 yeast inh = NALP1 inflammasome inhibitors in reconstituted yeast, colorimetric, S. cerevisiae, triplicate retest; S. cerevisiae NALP1/ASC/caspase-1 growth, X-gal OD620, 72 h; inhibition, % at 10 µM; 280,000 compounds, 0.61% hits; in the data active = inhibition mostly above about 24%, no sharp cut-off; inactive = mostly below about 32%
# UBC13 polyUb = UBC13 polyubiquitin chain formation inhibitors, primary screen, biochemical, TR-FRET, uHTS; Ubiquitin-conjugating enzyme E2 N (Homo sapiens), P61088; inhibition, % at 20 µM; 330,000 compounds, 0.47% hits; AID 485273, 2010; in the data active = inhibition above about 45%, passing the limit was not always enough
# Target sequence (P61088 whole entry, looked up): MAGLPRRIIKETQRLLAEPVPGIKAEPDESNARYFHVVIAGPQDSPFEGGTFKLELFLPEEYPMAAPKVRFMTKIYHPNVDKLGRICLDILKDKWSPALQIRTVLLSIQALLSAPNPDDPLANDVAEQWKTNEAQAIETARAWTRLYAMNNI
# Superoxide pick = superoxide lowering in aged yeast cells, confirmation, cherry picked compounds. shares compounds with Yeast superoxide. 850 compounds, 1% hits. superoxide response (% of plate), % at 10 µM. S. cerevisiae aging, superoxide DHE fluorescence; stronger effect = lower value. AID 434994, 2010;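 active = superoxide signal below 65% of the plate average of sample wells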;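 note: cells aged with compound for 7 days at 30 degrees C before staining; 100% equals mean DHE fluorescence of all compound wells on the plate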
# DHE counter = DHE quenching or ROS scavenging interference in aged yeast, artefact control for yeast caloric restriction mimetic project, S. cerevisiae BY4741, flow cytometry; shares compounds with Yeast superoxide; DHE fluorescence; stronger effect = lower value; fluorescence response, % at 10 µM; 850 tested, under 10 active;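 active = fluorescence response below 15%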;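 note: percent of the mean fluorescence averaged over all compound wells on the plate; lower means stronger quenching of DHE signal or ROS scavenging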
# An asterisk follows results filed as active; · = not tested or not shown. In the library only some 4.3% were active in any assay of this set; here they are far more common.
SMILES,GRIN3A LBD mod,dFosB activator,Yeast superoxide,NALP1 yeast inh,UBC13 polyUb,others
Cc1ccccc1NC(=O)c1cc(-c2ccccc2)n(CCCN2CCOCC2)c1C,-2.7,·,101.4,5.9,5.0,
O=c1c2ccccc2nc(-c2ccc(-c3ccccc3)cc2)n1-c1ccncc1,-1.6,-12.0,119.1,38.0,5.1,
CCOC(=O)c1ccc2[nH]c(-c3ccc(S(=O)(=O)F)cc3)cc(=O)c2c1,23.6*,-2.8,96.7,10.0,-3.4,
Cc1c(C)c2ccc(OCC(=O)N3C[C@H]4C[C@@H](C3)c3cccc(=O)n3C4)cc2oc1=O,-0.5,-10.4,112.9,40.3*,12.4,
C[C@]12CCC(=O)C[C@@H]1CC[C@@H]1[C@@H]2CC[C@]2(C)[C@@H](O)CC[C@@H]12,-0.4,-6.1,54.3*,·,0.9,Superoxide pick=78.4;DHE counter=99.7
C[C@]12CCC(=O)C[C@@H]1CC[C@@H]1[C@@H]2CC[C@@]2(C)[C@H]1CC[C@]2(C)O,·,·,·,12.4,·,
O=[N+]([O-])c1cccc(O)c1,1.6,3.3,88.8,·,6.5,
O=C(O)C1C2CCC(O2)C1C(=O)Nc1cccc(Br)c1 (centres undefined),-1.4,-8.1,119.5,-19.3,6.6,
COc1cc(C(O)CNC(C)C)cc(F)c1OC (centres undefined),-3.9,0.9,·,·,3.6,
O=C(O)C1C2c3ccccc3C(c3ccccc32)C1C(=O)Nc1ccccc1 (centres undefined),6.1,-9.6,114.5,1.6,-2.3,
C[C@]12CC[C@H](O)C[C@H]1CC[C@@H]1[C@@H]2CC[C@]2(C)C(=O)CC[C@@H]12,-2.4,-1.2,48.5*,·,8.4,Superoxide pick=78.1;DHE counter=118.4
CCN1CCN(c2ccc(N)c(C)c2)CC1,0.5,8.6,102.0,16.0,-9.4,
CCN(CC)S(=O)(=O)c1ccc(NN=C(C#N)C#N)cc1,13.3*,-3.5,109.5,16.5,-17.6,
Cc1ccc(NC(=O)c2cc(-c3ccccc3)n(CCCN3CCOCC3)c2C)cc1,3.4,·,111.7,37.3*,11.4,
CC(=O)OC1C(=O)OCC23CCC4(C)OC4C2OC2CC(OC(=O)C=CC=CC(=O)OCCC1C)C3(C)C21CO1 (centres undefined),1.7,-11.6,·,·,·,
CC(C)Oc1ccc(CCN)cc1Cl,2.7,-5.1,88.6,44.1*,3.7,
CCN1C(=O)/C(=C/c2ccc(N(CC)CC)cc2OC)C(=O)NC1=S,14.1*,-7.7,86.7,-0.9,-60.2,
C=CCn1c(O)c(/C(C)=N/N2CCCCCC2)c(=O)[nH]c1=O,13.9*,-8.0,101.0,·,-10.1,
CC12CCC3C(CCC4C/C(=N/O)CCC43C)C1CCC2O (centres undefined),-1.6,-5.1,85.8,36.2,-13.6,
CCCN1CC(C)C(OC(C)=O)(c2ccccc2)CC1C (centres undefined),0.7,-5.6,92.3,9.8,2.1,
CCOC(=O)c1c(/N=C/c2c(O)n(-c3cccc(C)c3)c(=O)[nH]c2=O)sc2c1CCCC2,24.0*,-6.5,117.9,36.4,5.6,
CN(C)CC#CCn1c2ccccc2c2ccccc21,0.8,·,115.0,18.8,3.6,Superoxide pick=102.9;DHE counter=90.3
COc1ccc(CCN)cc1O,0.6,-0.5,95.1,·,-19.5,
Cc1[nH]nc2ccc(-c3cncc(OC[C@@H](N)Cc4c[nH]c5ccccc45)c3)cc12,-23.7,8.5,·,·,·,
CCN(CC)c1ccc(/C=C2/C(=O)NC(=O)N(Cc3ccco3)C2=O)cc1,23.6*,-11.2,93.3,20.8,-55.1,
SMILES,GRIN3A LBD mod,dFosB activator,Yeast superoxide,NALP1 yeast inh,UBC13 polyUb,others
O=C1NC(=S)NC(=O)C1Cc1ccccc1,12.6*,1.1,·,·,·,
O=C1NC(=O)N(Cc2ccccc2)C(=O)C1Cc1ccccc1 (centres undefined),0.3,0.4,·,·,·,
CC[n+]1c(/C=C/C=C/c2ccc(N(C)C)cc2)sc2ccccc21,-2.5,155.3*,98.3,8.4,-296.8,
C[C@]12CCC3C(CC[C@@H]4CC(=O)CC[C@]34C)C1CC[C@@H]2O (some centres undefined),-1.0,-2.5,54.3*,·,7.9,Superoxide pick=83.8;DHE counter=91.7
C[C@]12CCC3C(CC[C@@H]4C[C@H](O)CC[C@]34C)C1CCC2=O (some centres undefined),-1.9,-14.8,64.2*,·,-4.8,Superoxide pick=81.6;DHE counter=91.8
Cc1cc(=O)oc2cc(OCC(=O)N3C[C@H]4C[C@@H](C3)c3cccc(=O)n3C4)ccc12,0.8,0.3,104.3,15.8,-6.0,
CC1CC(OC(=O)c2ccccc2)(c2ccccc2)C(C)CN1C (centres undefined),1.2,-3.8,96.8,33.3*,3.5,
CCCCOc1ccc(CCN)cc1Cl,-11.3,-14.0,123.1,47.5*,11.5,
C[C@]12CCC3[C@@H](CC[C@H]4C[C@@H](O)CC[C@]34C)C1CCC2=O (some centres undefined),·,-10.7,80.8,18.6,4.0,
S=C1NC2(CCCCC2)NC12CCCCC2,16.4*,-4.0,66.3,11.2,3.0,
Cc1cc(-c2cc(C)c(N)c(C)c2)cc(C)c1N,1.6,1.9,·,·,·,
C=CCn1c(O)c(C(C)=NCCN2CCOCC2)c(=O)[nH]c1=O,2.9,-1.6,92.5,13.2,5.2,
C[C@]12CCC(=O)CC1CCC1C2CC[C@]2(C)C(OC(=O)CCC(=O)O)CCC12 (some centres undefined),-1.8,-4.4,64.4*,18.7,-5.6,Superoxide pick=80.3;DHE counter=92.0
O=[N+]([O-])c1ccc2c(c1)Cc1cc(O)ccc1-2,13.7*,2.9,·,·,·,
Cc1ccc(CN2C3CCCC2CC(NC(=O)Nc2cccc(F)c2)C3)cc1 (centres undefined),-7.3,-5.8,92.1,5.0,21.9,
CN(C)CC#CCC(O)(c1ccccc1)C1CCCC1 (centres undefined),9.7,-0.4,93.5,5.5,7.2,
COC(=O)C1=C(c2ccc(F)cc2OCc2ccccc2)C[C@@H]2CC[C@H]1N2C(=O)NC1CC1,3.3,-1.1,93.2,·,-7.9,
Fc1ccc(CCNCc2cccc(Cl)c2)cc1,-0.4,-5.4,100.7,40.6*,0.1,
Cn1c(O)c(C(=Nc2ccc(F)cc2)c2ccccc2Cl)c(=O)n(C)c1=O,-3.5,-3.5,61.9*,23.2,-3.3,Superoxide pick=74.7;DHE counter=93.4
CCCCc1ccc2[nH]cc(CCN)c2c1,-1.1,0.0,88.3,2.1,9.4,
Cc1noc(C)c1CC(=O)N1CCCC(N2CCN(c3ccccc3F)CC2)C1 (centres undefined),0.7,-0.6,97.0,16.0,-8.2,
